A selection: hits, their analogues and other compounds. The true share with any hit is near 5.2%.
PLK1 PBD block: blocks phosphopeptide binding to human PLK1 polo-box domain | Potency, µM, inactives show max response, negative = inhibition, most hits filed as inhibitors | hit rate 2.8% among 360,000 | Plk1 PBD binding of FITC phosphopeptide, fluorescence polarization | P53350; also: potency is read from the fitted curve at half-maximal effect; series mostly up to about 57 µM; % is scaled to controls: 0 for no effect and ±100 for the full control effect; nearly all actives have a fitted effect of over 65% in size
TrxR1 inh: inhibitors of rat thioredoxin reductase 1; O89049; recombinant rTrxR1, NADPH fluorescence consumption, selenite substrate; Potency, µM (doses to about 114 µM), for inactives: at the highest dose activity change, negative = inhibition, most hits filed as inhibitors; hit rate 1% among 390,000; AID 588453; also: potency is read from the fitted curve at half-maximal effect; % is scaled to controls: 0 for no effect and ±100 for the full control effect; nearly all actives have a fitted effect of over 65% in size
Target sequence (O89049 whole entry, looked up): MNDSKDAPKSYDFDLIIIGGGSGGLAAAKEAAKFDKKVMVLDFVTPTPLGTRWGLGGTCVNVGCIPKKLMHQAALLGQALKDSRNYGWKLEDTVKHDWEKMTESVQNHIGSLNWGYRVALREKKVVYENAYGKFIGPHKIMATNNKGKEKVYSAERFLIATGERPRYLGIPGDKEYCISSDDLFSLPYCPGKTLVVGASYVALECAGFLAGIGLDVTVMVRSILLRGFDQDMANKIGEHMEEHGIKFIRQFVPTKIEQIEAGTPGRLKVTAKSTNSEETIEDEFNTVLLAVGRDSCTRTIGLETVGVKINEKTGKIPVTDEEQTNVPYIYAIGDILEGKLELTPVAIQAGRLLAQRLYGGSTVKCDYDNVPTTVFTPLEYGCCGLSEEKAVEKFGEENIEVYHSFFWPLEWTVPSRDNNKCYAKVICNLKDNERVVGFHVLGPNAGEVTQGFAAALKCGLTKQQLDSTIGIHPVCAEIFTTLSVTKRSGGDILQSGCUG
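Rat TrxR1 (90 nM in the dispensed reagent) was pre-reduced with 400 uM NADPH for 5 min at room temperature, then incubated with compound for 15 min. After 400 uM selenite was added, NADPH fluorescence (Ex 340/Em 450 nm) was followed for 8 min.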
Sfp inh: blocks B. subtilis Sfp PPTase activity | Biochemical Sfp PPTase activity, qHTS | hit rate 3.5% among 310,000 | AID 1490 | Q9F4F7 | Potency, µM, without a hit: largest response in the series, negative = inhibition, most hits filed as inhibitors;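 also: the enzyme is Sfp with the accession as filed and its product quenches rhodamine fluorescence; potency is read from the fitted curve at half-maximal effect; 0% = enzyme reaction without inhibitor and -100% = no enzyme wells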
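Fluorescence-quenching assay with 15 nM Sfp, 5 uM rhodamine-CoA and 12.5 uM BHQ-2-labelled ybbR peptide in pH 7.6 Hepes/MgCl2 buffer. Enzyme was pre-incubated with compound for 15 min at room temperature. Rate was taken from the 30-min fluorescence change (525/598 nm).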
VDR inhibitor: blocks the human vitamin D receptor | P11473 | VDR-SRC2-3 peptide fluorescence polarization, 2 h | Potency, µM, inactives show max response, negative = inhibition, most hits filed as inhibitors | hit rate 0.93% among 400,000; also: potency is read from the fitted curve at half-maximal effect; % is scaled to controls: 0 for no effect and ±100 for the full control effect
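FP read-out; VDR + SRC2-3 coactivator peptide; 23 nl compound by pintool; 2 h RT incubation; reagents held at 4 deg C, protected from light.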
IDH1 R132H inh: human IDH1 R132H inhibition. IDH1-R132H enzyme, NADPH consumption, diaphorase/resazurin fluorescence. AID 602179. hit rate 0.093% among 390,000. O75874. Potency, µM (top dose mostly 76.6 µM), for inactives: top-dose activity change, negative = inhibition, most hits filed as inhibitors; also: potency is read from the fitted curve at half-maximal effect; % is scaled to controls: 0 for no effect and ±100 for the full control effect; nearly all actives have a fitted effect of over 65% in size
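IDH1-R132H (0.5 ug/mL dispensed) in pH 7.5 Tris buffer was preincubated 30 min with compound, then given a substrate mix of 0.016 mM NADPH and 2 mM alpha-KG for 80 min at room temperature; remaining NADPH was read by diaphorase/resazurin fluorescence.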
TrxR1 substrate: rat thioredoxin reductase 1 substrate activity; O89049; purified TrxR1 substrate turnover, NADPH consumption readout; Potency, µM (titrated, usually from 114 µM), for the others: top-dose activity change, negative = substrate turnover; hit rate 0.01% among 390,000; also: potency is read from the fitted curve at half-maximal effect; % is scaled to controls: 0 for no effect and ±100 for the full control effect; nearly all actives have a fitted effect of over 50% in size
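Rat TrxR1, dispensed at 90 nM, was prereduced with 400 uM NADPH (final) for 5 min at ~22 deg C, then incubated with compound 15 min before 400 uM selenite. A first-read NADPH fluorescence drop versus no-compound background flagged substrates.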
Resorufin autofl: autofluorescence interference, mutant IDH1 hit counter-screen; shares compounds with IDH1 R132H inh; Resorufin detection reagent fluorescence interference, cell-free; inhibition of signal, % at 51.2 µM; 750 tested, under 10 active; AID 623980;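 also: 0% = wells with normal resorufin and full inhibition = wells lacking resorufin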
IDH1 WT: inhibits human wild-type IDH1, mutant selectivity check. shares compounds with IDH1 R132H inh. WT IDH1 enzyme, NADPH diaphorase/resazurin fluorescence. Potency, µM (top dose mostly 115 µM), inactives show at the top dose activity change, negative = inhibition, actives largely listed as inhibitors. hit rate 9% among 750;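 also: potency is read from the fitted curve at half-maximal effect; 0% = full WT IDH1 enzyme control and full inhibition = no enzyme wells; nearly all actives have a fitted effect of over 55% in size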
mIDH1 confirm: inhibits human mutant IDH1 enzyme in cherrypick confirmation; shares compounds with IDH1 R132H inh; hit rate 83% among 750; Potency, µM (doses to about 76.6 µM), without a hit: at the top dose activity change, negative = inhibition, actives largely listed as inhibitors; IDH1 R132H enzyme, NADPH diaphorase/resazurin fluorescence; AID 624002; also: potency is read from the fitted curve at half-maximal effect; nearly all actives have a fitted effect of over 50% in size
* marks the source's active call; other numbers are inactive results; u = inconclusive; x = no result given; [ ] = dose if it differs, or a comment. Calls follow the shape of the dose curve; as a rule, active = well fitted curve in the direction sought with a large enough effect; inconclusive = small, poorly fitted or top-dose-only effect, or another doubt; inactive = no such curve, though single readings can be large; an effect the other way counts as inactive or inconclusive.

SMILES	PLK1 PBD block	TrxR1 inh	Sfp inh	VDR inhibitor	IDH1 R132H inh	TrxR1 substrate	Resorufin autofl	IDH1 WT	mIDH1 confirm
CCN(CC)C(=O)c1ccc2c(c1)N(Cc1c(F)cccc1Cl)C(=O)c1ccccc1S2	x	24.9%	x	-15.2%	31.6µM*	1.4%	-1.7	u	28.2µM*
CS(=O)(=O)c1ccc(Cl)c(C(=O)OCC(=O)NC2CCCCCCC2)c1	-4.0%	19.2%	x	7.5%	13.5%	3.4%	x	x	x
CCOc1cccc(C2c3c(-c4cc(C)ccc4O)n[nH]c3C(=O)N2Cc2ccco2)c1 (stereo not drawn)	x	9.4%	x	10.0%	31.6µM*	-10.7%	1.0	-1.6%	11.2µM*
COc1ccc(C2C(C#N)=C(SCC(=O)Nc3ccc(C)cc3)NC3=C2C(=O)CC(C)(C)C3)cc1 (stereo not drawn)	-4.4%	12.7%[57.1 µM]	u	-22.5%	13.1µM*	15.5%	-3.7	8.1%	7.08µM*
Cc1ccc(C)c(N2CCN(C(=O)C(C)n3c(C)c4cnn(-c5ccccc5)c(=O)c4c3C)CC2)c1 (stereo not drawn)	x	7.8%	x	19.7%	5.0%	-4.6%	x	x	x
COc1cccc(NC2=CC(=O)CC(C)(C)C2)c1	-8.0%	10.1%	2.3%	18.6%	-4.7%	2.9%	x	x	x
O=C(NC1CCCC1)C(c1ccncc1)N(C(=O)Cc1cccs1)c1ccccc1 (stereo not drawn)	-8.8%	18.8%[57.1 µM]	20.5%	0.4%	u	14.4%[57.1 µM]	-1.3	5.9%	u
CCn1cc(C(=O)NCc2ccco2)c(=O)c2cc(S(=O)(=O)N3CCC(C)CC3)ccc21	-6.1%	-12.4%	u	-5.9%	32.9µM*	-8.4%	1.8	3.2%	17.8µM*
COC(=O)c1ccccc1NC(=O)CC(=O)Nc1ccccc1C(=O)OC	-5.1%	23.2%	5.2%	-16.2%	8.7%	6.7%	x	x	x
COc1ccc(Cl)cc1-n1c(=S)sc2c(=O)[nH]c(SCC(=O)NCCC(C)C)nc21	-22.0%	-11.6%	3.1%	-17.4%	36.9µM*	-8.1%	3.0	6.6%	11.2µM*
O=C(NC1CCCCC1)C(c1ccncc1)N(C(=O)c1ccco1)c1ccc(F)cc1 (stereo not drawn)	-3.9%	3.2%	12.5%	-0.9%	u	1.7%	1.2	-1.0%	39.8µM*
CC(C)(C)C1CCc2sc(-c3nnc(CCl)o3)cc2C1 (stereo not drawn)	-7.5%	-6.4%	-1.0%	3.9%	52.1µM*	5.7%	7.1	-17.6%	39.8µM*
O=[N+]([O-])c1cccc(NN=Nc2ccccc2)c1	-1.8%	1.3%	-10.0%	29.4%	-5.2%	-4.6%	x	x	x
Nc1c(C(=O)NCCc2ccccc2)nnn1CC(=O)Nc1ccc(Cl)cc1	x	5.4%	x	8.3%	35.0%	-4.1%	x	x	x
COc1ccc(Br)cc1/C=N/NC(=O)c1nc(-c2ccccc2)n2c1CCCCC2	-3.3%	1.0%	-6.2%	4.4%	u	-3.8%	2.8	1.0%	u
CCc1cccc(NC(=O)Cn2c(=O)n(Cc3ccccc3)c(=O)c3c2c2cc(OC)ccc2n3C)c1	x	4.2%	x	-2.9%	22.1%	-2.3%	x	x	x
O=C(CSc1nc2ccccc2s1)c1ccc(O)cc1O	-18.7%	15.5%	u	17.3%	6.5%	-2.8%	x	x	x
CCCCOc1cccc(C2c3c(-c4cc(C)ccc4O)n[nH]c3C(=O)N2CCOC)c1 (stereo not drawn)	x	17.3%	x	-0.7%	31.6µM*	-5.1%	-11.0	-0.1%	22.4µM*
CC(C)(C)c1cc(CP(=O)(c2ccccc2)c2ccccc2)cc(C(C)(C)C)c1O	2.7%	9.4%	-0.2%	-18.4%	u	-3.0%	-1.4	-3.4%	28.2µM*
COc1cc(/C=C2/C(=N)N3OC(C)=CC3=NC2=O)ccc1OCCOc1ccc(C)cc1	-3.1%	20.4%[57.1 µM]	10.3%	-21.0%	1.1%	8.8%[57.1 µM]	x	x	x
CC(C)c1ccc(NC(=O)C(c2ccccc2)N(Cc2ccco2)C(=O)CC2NC(=O)NC2=O)cc1 (stereo not drawn)	-6.3%	28.7%[57.1 µM]	-8.7%	-15.9%	u	8.5%[57.1 µM]	-3.9	4.9%	u
CCOC(=O)C(Cc1ccc(NC(=O)/C(=C/c2ccccc2)NC(=O)c2ccccc2)cc1)N1C(=O)c2ccccc2C1=O (stereo not drawn)	-0.5%	-7.9%	16.8%	0.5%	6.2%	-3.7%	x	x	x
COc1ccc(Cl)cc1N(C(=O)c1ccco1)C(C(=O)NC1CCCC1)c1cccnc1 (stereo not drawn)	-9.6%	6.4%	9.1%	-2.3%	u	-0.7%	1.9	-2.0%	u
CCOC(=O)c1sc(N(C)C)nc1-c1ccccc1	u	2.3%	2.0%	8.8%	4.8%	-0.5%	x	x	x
Cn1c(/C=C/c2ccccc2)nc2ccccc21	-3.0%	37.7%	10.1%	-7.6%	19.1%	82.3%	x	x	x
SMILES	PLK1 PBD block	TrxR1 inh	Sfp inh	VDR inhibitor	IDH1 R132H inh	TrxR1 substrate	Resorufin autofl	IDH1 WT	mIDH1 confirm
Cc1ccc(C(C(=O)NC2CCCCC2)N(C(=O)Cc2c[nH]c3ccccc23)c2ccccc2C)o1 (stereo not drawn)	0.2%	0.1%[11.4 µM]	13.4%	-22.1%	u	-4.7%[11.4 µM]	2.4	9.0%	7.08µM*
CCC(=O)Nc1ccc(NC(=S)NC(=O)c2cc3ccccc3o2)cc1	u	-14.6%	-12.7%	u	3.5%	-3.8%	x	x	x
O=C(Nc1ccc(Cl)cc1)Nc1cc(S(=O)(=O)N2CCOCC2)ccc1N1CCCC1	-11.1%	21.0%	-18.1%	-4.0%	5.8%	6.0%	x	x	x
Cc1ccc(-n2ncc(C(=O)N3CCCCC3)c2C2CCN(C(=O)OC(C)(C)C)CC2)c(C)c1	x	11.5%	x	3.6%	-7.2%	-0.2%	x	x	x
Cc1cccc2c1N(CCOc1ccc(C(C)(C)C)cc1)C(=O)C2=O	-24.0%	-18.5%	-4.5%	-18.7%	u	-14.6%	-4.2	-17.6%	25.1µM*
Nc1c(C(=O)NCc2ccccc2)sc2nc(N3CCOCC3)c3c(c12)CCCC3	-3.1%	10.1%[57.1 µM]	-19.2%	-7.9%	u	93.3%[57.1 µM]	4.3	u	7.94µM*
